Screening results: PubChem BioAssay, The Scripps Research Institute Molecular Screening Center
An excerpt weighted towards active compounds, which were near 2.9% of everything screened.
PLCg1 inh: blocks human PLC-gamma1 enzyme activity; 370,000 compounds, 0.84% hits; purified PLC-gamma1, fluorogenic substrate, fluorescence; inhibition, % at 12.2 µM; in the data active = inhibition above about 9.5%
ADAM17 inh: inhibitors of human ADAM17; inhibition, % at 6.95 µM; 370,000 compounds, 0.83% hits; P78536; recombinant ADAM17, EDANS/DABCYL FRET peptide cleavage;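 active = inhibition above the mean of compounds lying between control limits plus 3 SD, set per campaign, cut at about 8.5% in these data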
ADAM10 inh: ADAM10 inhibition, QFRET primary screen. inhibition, % at 7 µM. 370,000 compounds, 0.62% hits. AID 720582. recombinant ADAM10, EDANS/DABCYL FRET peptide cleavage, 3 h. O14672;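 active = inhibition above a per-campaign cutoff equal to the mean of compounds falling between control-based bounds plus 3 SD, cut at about 20% in these data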
KLK7 zymogen act: activators of human kallikrein-7 zymogen; activation, % at 7 µM; 370,000 compounds, 0.9% hits; purified proKLK7, EDANS-DABCYL substrate fluorescence; 100% is mature enzyme control, 0% vehicle; P49862;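 active = activation above the mean of all tested compounds plus 3 SD, computed per campaign excluding outliers beyond control limits, cut at about 13% in these data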
PLC-beta3 inh: blocks human PLC-beta3 enzyme activity; Q01970; Purified PLC-beta3, fluorogenic substrate, fluorescence; inhibition, % at 12.2 µM; 370,000 compounds, 0.18% hits; AID 720704; in the data active = inhibition above about 11%
Target sequence (Q01970 whole entry, looked up): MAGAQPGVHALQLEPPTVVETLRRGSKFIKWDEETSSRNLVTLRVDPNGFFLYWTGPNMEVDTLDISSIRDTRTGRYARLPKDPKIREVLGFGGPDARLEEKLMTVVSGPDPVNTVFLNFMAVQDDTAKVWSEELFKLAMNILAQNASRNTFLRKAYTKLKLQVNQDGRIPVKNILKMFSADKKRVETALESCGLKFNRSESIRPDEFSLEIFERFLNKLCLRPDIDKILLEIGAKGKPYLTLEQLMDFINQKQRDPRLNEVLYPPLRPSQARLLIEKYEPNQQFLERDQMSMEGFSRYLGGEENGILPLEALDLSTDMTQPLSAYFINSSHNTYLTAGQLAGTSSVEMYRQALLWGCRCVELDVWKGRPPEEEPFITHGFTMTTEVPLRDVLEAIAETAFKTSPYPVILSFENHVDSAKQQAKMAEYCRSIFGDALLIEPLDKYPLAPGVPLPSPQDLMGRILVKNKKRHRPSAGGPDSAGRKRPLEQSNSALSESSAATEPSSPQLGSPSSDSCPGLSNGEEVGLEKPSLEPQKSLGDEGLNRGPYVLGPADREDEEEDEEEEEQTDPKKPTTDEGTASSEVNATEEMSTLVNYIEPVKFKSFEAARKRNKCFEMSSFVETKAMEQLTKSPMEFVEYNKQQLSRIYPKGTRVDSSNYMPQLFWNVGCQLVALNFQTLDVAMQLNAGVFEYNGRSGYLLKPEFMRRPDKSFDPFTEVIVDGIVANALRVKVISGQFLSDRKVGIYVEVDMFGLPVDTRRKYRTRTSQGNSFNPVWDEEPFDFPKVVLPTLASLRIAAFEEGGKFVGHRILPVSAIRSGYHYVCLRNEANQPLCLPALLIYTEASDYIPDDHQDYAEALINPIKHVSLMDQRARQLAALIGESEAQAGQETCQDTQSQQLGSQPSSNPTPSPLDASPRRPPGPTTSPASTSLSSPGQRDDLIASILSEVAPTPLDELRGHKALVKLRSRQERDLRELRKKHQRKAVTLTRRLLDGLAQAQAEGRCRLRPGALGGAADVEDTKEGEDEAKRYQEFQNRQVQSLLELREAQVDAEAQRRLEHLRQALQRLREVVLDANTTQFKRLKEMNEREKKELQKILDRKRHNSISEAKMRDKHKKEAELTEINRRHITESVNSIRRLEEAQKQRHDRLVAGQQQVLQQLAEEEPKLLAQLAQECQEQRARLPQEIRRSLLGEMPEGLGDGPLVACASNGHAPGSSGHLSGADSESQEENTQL
ADAM10 ctr: inhibits human ADAM10 in ADAM17 exosite counter-screen; shares compounds with ADAM17 inh; recombinant ADAM10, EDANS/DABCYL FRET peptide cleavage, 3 h; inhibition, % at 6.95 µM; 2,900 compounds, 47% hits; AID 743256;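 active = mean inhibition over the triplicate runs exceeds the activity threshold set in the earlier primary screen, cut at about 20% in these data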
ADAM17 confirm: human ADAM17 inhibition, confirmation. 2,900 compounds, 65% hits. inhibition, % at 6.95 µM. shares compounds with ADAM17 inh. recombinant ADAM17, EDANS/DABCYL QFRET peptide cleavage;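 active = mean inhibition across replicates above the hit cutoff set in the primary screen, cut at about 8.5% in these data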
Each line names hits and unclear results; the compound was inactive in the other large screens (follow-up assays come after a bar, where shown).

Cc1nc2c(OCc3cc(Cl)cc(Cl)c3)cccn2c1N(C)C(=O)CCC1CCCC1	ADAM17 inh 11.0 | ADAM10 ctr inactive | ADAM17 confirm 10.2
N#Cc1c(-c2ccccc2)c(-c2ccccc2)nn(CC(=O)NNC(=O)Nc2ccc(Cl)c(Cl)c2)c1=O	ADAM17 inh 14.7 | ADAM10 ctr 27.1 | ADAM17 confirm 18.1
COc1ccccc1C=NNC(=O)CSc1nc2ccccc2n1Cc1ccc(Cl)cc1	none
CC1CCN(CCCNC(=O)C2CCC(CNS(=O)(=O)c3cccc4nsnc34)CC2)CC1 (stereo not drawn)	none
O=S(=O)(NC(CO)Cc1ccccc1)c1ccc(Br)cc1F (stereo not drawn)	none
CCOc1ccc(CCN2C(=S)N([C@@H](Cc3ccc(O)cc3)CN3CCCC3CN3C(=S)NC[C@@H]3Cc3ccc(O)cc3)C[C@@H]2CC(C)C)cc1 (stereo partly drawn)	ADAM17 inh 8.9 | ADAM10 ctr 26.1 | ADAM17 confirm 16.2
CCCCC(=O)Nc1ccc(N2CCCC2)cc1	none
Cc1ccccc1NC(=O)c1cc(C(=O)c2cc(Cl)ccc2O)cn(-c2ccccc2C)c1=O	ADAM17 inh 9.7 | ADAM10 ctr inactive | ADAM17 confirm inactive
CC(=O)Nc1ccc(C(=O)N2CCCCC2c2cc(C(=O)N3CCOCC3)no2)cc1 (stereo not drawn)	none
C[C@H]1CC[C@@]2(O[C@@H](CCO)C[C@@H](O)[C@@H]2O)O1	none
Cc1occc1C(=O)NNC(=O)COc1ccc(Br)cc1Br	ADAM17 inh 8.8 | ADAM10 ctr inactive | ADAM17 confirm inactive
Cc1ccccc1OCC(=O)Nc1ccc(C)c(S(=O)(=O)N2CCCCCC2)c1	ADAM17 inh 8.7 | ADAM10 ctr 26.5 | ADAM17 confirm 12.6
Cc1cccc(C)c1-n1nnnc1C(c1ccccc1)N1CCN(C/C=C/c2ccccc2)CC1 (stereo not drawn)	ADAM17 inh 9.4 | ADAM10 ctr inactive | ADAM17 confirm 10.5
OC(c1ccc(Cl)c(F)c1)c1ncc(-c2ccc(Oc3ccccc3)cc2)[nH]1 (stereo not drawn)	none
CCOCCn1c(COc2ccccc2)nc2ccccc21	ADAM17 inh 9.4 | ADAM10 ctr inactive | ADAM17 confirm inactive
COC(=O)C[C@@H]1CC[C@H]2[C@@H](COc3ccc(NC(=O)NC(C)C)cc3C(=O)N2C)O1	none
CCOC(=O)Cc1nc(N2CCN(Cc3cccc4c3OCO4)CC2)c2c(C)c(C(=O)OCC)sc2n1	none
Cc1c(C(=O)N2CC3(CC(c4cccc(NC(=O)CC(c5ccccc5)c5ccccc5)c4)=NO3)C[C@@H]2C(N)=O)cc([N+](=O)[O-])cc1[N+](=O)[O-] (stereo partly drawn)	ADAM17 inh 11.0 | ADAM10 ctr 34.1 | ADAM17 confirm 18.9
COc1ccc(OC)c(C(=O)CSc2nnc(SCc3cccc4ccccc34)s2)c1	none
COc1ccc(NC(=O)Cn2c(=O)c(C)nc3ccccc32)cc1Cl	none
COc1ccccc1NC(=O)OC[C@@H]1CSCCS(=O)(=O)N1	none
O=C(c1ccc(Cl)c(S(=O)(=O)N2CCCCC2)c1)N1CCCCC1	none
O=C(CSc1nnc(COc2cccc3ccccc23)o1)N1c2ccccc2CCc2ccccc21	ADAM17 inh 8.9 | ADAM10 ctr inactive | ADAM17 confirm inactive
O=C(Nc1ccc(S(=O)(=O)NCc2cccnc2)cc1)c1ccccc1Cl	none
O=C(C1CCN(S(=O)(=O)c2ccc3[nH]c(=O)oc3c2)CC1)N1CCCC1	none
O=C(NCc1ccc(Cl)c(Cl)c1)c1cc(C2CCCCN2C(=O)C2CCCCC2)on1 (stereo not drawn)	ADAM17 inh 10 | ADAM10 ctr inactive | ADAM17 confirm inactive
Cc1cccc(NC(=O)CCC(=O)OCC(=O)c2ccc(Oc3ccc([N+](=O)[O-])cc3)cc2)c1	none
COc1ccc(-c2noc(CCC(=O)N3CCN(c4cccc(C)c4C)CC3)n2)cc1	ADAM17 inh 9.3 | ADAM10 ctr 27 | ADAM17 confirm 16
Cc1sc2nc(SCC(=O)OC(C)C)n(C)c(=O)c2c1C	ADAM17 inh 15 | ADAM10 ctr inactive | ADAM17 confirm inactive
CCOC(=O)C1=C(c2ccccc2)NC(=O)NC1c1cc(Br)c(O)c(OC)c1 (stereo not drawn)	ADAM17 inh 10 | ADAM10 ctr inactive | ADAM17 confirm inactive
O=C1Nc2ccccc2-n2nnnc2C1N1CCN(c2ccc(C(F)(F)F)cc2[N+](=O)[O-])CC1 (stereo not drawn)	ADAM17 inh 8.6 | ADAM10 ctr 31.8 | ADAM17 confirm 17.9
COC(=O)C1=C(C)N(C)C(=NCc2cc(OC)c(OC)c(OC)c2)NC1c1cccc(Cl)c1 (stereo not drawn)	none
COc1ccc(Cn2c(-c3ccc(Br)cc3)c[n+]3ccccc23)cc1	none
Cc1ccc(C(=O)c2ccccc2C(=O)OCC(=O)Nc2ccc(SC(F)F)cc2)cc1	ADAM17 inh 12.6 | ADAM10 ctr 34.9 | ADAM17 confirm 17.6
S=C(NCc1ccccc1)NCc1cccc(CNC(=S)NCc2ccccc2)c1	ADAM17 inh 9.3 | ADAM10 ctr 21.7 | ADAM17 confirm 14.1
O/N=C/c1ccccc1OCc1ccccc1F	none
O=C(c1ccc2ccccc2c1)C1CCCN(C(=O)c2cccnc2)C1 (stereo not drawn)	none
C=CCN1[C@H](CC(C)C)COc2cc(N3CCCC3)ccc2S1(=O)=O	none
CCCCCn1c(=O)c(C(=O)c2ccccc2)nc2ccccc21	none
CN1C(=O)C[C@@](C#N)(C(=O)NCC(F)(F)F)[C@H]1c1ccccc1	none
CCN(CC(=O)Nc1c(F)cccc1F)C(=O)c1ccc(S(=O)(=O)N2CCC(C)CC2)cc1	ADAM17 inh 10.5 | ADAM10 ctr inactive | ADAM17 confirm inactive
CCCCN(CCCC)S(=O)(=O)c1ccc(NC(=O)c2cccs2)cc1	ADAM17 inh 11.8 | ADAM10 ctr 31.9 | ADAM17 confirm 15.8
Cc1ccc(S(=O)(=O)N(CC(=O)Nc2cccc(N(C)S(C)(=O)=O)c2)c2ccc(Cl)c(Cl)c2)cc1	ADAM17 inh 13, ADAM10 inh 25 | ADAM10 ctr 39 | ADAM17 confirm 22
CCc1ccccc1-c1cc(C(C)=O)c2n(c1=O)CCC2	none
